PubChem BioAssay (EPA / NIEHS)
Calls of active or inactive are those of the source. Rule for the calls: active = hit-call score of the fitted dose curve at least 0.9, where 1 is the maximum; inactive = score below 0.9.

Each molecule was assayed on CYP4A11 (gene 1579) (assay: LTEA_HepaRG_CYP4A11: Life Technologies and Expression Analysis (LTEA) Assay for CYP4A11 using HepaRG (AID 2283486)). Conditions: mRNA level, 48 h; actives raise or lower the signal.
In short: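 Differentiated HepaRG cells, serum-free induction medium, exposed 48 h in duplicate to 8-point half-log series from 100 uM in 0.5% DMSO. CYP4A11 mRNA measured by qRT-PCR, normalized to ACTB, GAPDH, POLR2A; bidirectional fit versus DMSO.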

| SMILES | outcome | AC50 |
| --- | --- | --- |
| C[C@]12C=CC(=O)C=C1CC[C@H]1[C@@H]3C[C@@H](O)[C@](O)(C(=O)CO)[C@@]3(C)C[C@H](O)[C@@]12F | inactive |  |
| O=C(O)c1ccc2c(c1)nc(C(=O)NC1CCN(C3CC3)CC1)n2Cc1cc(-c2ccc(Cl)s2)on1 | inactive |  |
| O=S1(=O)CCCO1 | inactive |  |
| Cn1c(=O)c2[nH]cnc2n(C)c1=O | inactive |  |
| CC(C)c1nnc2ccc(-c3ocnc3-c3cc(F)ccc3F)cn12 |  | 33.6 µM (active) |
| CCCCCOC(C)=O | inactive |  |
| NC(N)=O | inactive |  |
| OCC(CO)(CO)CO | inactive |  |
| CC[C@H](C)C(=O)O[C@H]1C[C@H](O)C=C2C=C[C@H](C)[C@H](CC[C@@H](O)C[C@@H](O)CC(=O)O)[C@H]21 | inactive |  |
| c1ccc2ncccc2c1 | inactive |  |
| O=C(NO)C1(NS(=O)(=O)c2ccc(Oc3ccc(F)cc3)cc2)CCOCC1 |  | 71 µM (active) |
| CCCc1ccccc1 | inactive |  |
| CC(C)CC(C)O (configuration not stated) | inactive |  |
| CCCCC(CC)C(=O)OCCOCCOCCOC(=O)C(CC)CCCC (configuration not stated) |  | 50 µM (active) |
| CCCCCCCCCCCCCCCCOS(=O)(=O)O | inactive |  |
| C[C@@H](Oc1ccc(CNC(=O)c2cccnc2Oc2ccc3c(c2)OCO3)c(F)c1)C(=O)O |  | 28.5 µM (active) |

| SMILES | outcome | AC50 |
| --- | --- | --- |
| Cn1cc[nH]c1=S | inactive |  |
| CCCCCCCC/C=C\CCCCCCCC(=O)OC[C@@H](O)[C@H]1OC[C@H](O)[C@H]1O | inactive |  |
| c1ccc2c(c1)-c1cccc3c1c-2cc1ccccc13 |  | 26.1 µM (active) |
| COc1cc2c(c(OC)c1OC)-c1ccc(OC)c(=O)cc1[C@@H](NC(C)=O)CC2 |  | 0.0804 µM (active) |
| Cc1nccn1-c1ccc(Sc2cccc(C3(C(N)=O)CCOCC3)c2)cc1 |  | 4.94 µM (active) |
| OC[C@H]1O[C@@](CO)(O[C@H]2O[C@H](CO)[C@@H](O)[C@H](O)[C@H]2O)[C@@H](O)[C@@H]1O | inactive |  |
| Nc1ccn([C@@H]2O[C@H](CO)[C@@H](O)[C@@H]2O)c(=O)n1 | inactive |  |
| OCCOCCOCCO | inactive |  |
| CCCOc1ccc(S(=O)(=O)N2CCN(CC)CC2)cc1-c1nc2c(CC)n(Cc3ccccn3)nc2c(=O)[nH]1 |  | 30.9 µM (active) |
| Cc1nc(-c2ccccn2)ncc1C(=O)Nn1cc(C)c2cc(F)ccc21 |  | 59.4 µM (active) |
| NC(=O)N(O)[C@@H]1COc2cc(OCc3ccccc3)ccc21 | inactive |  |
| CNC(C)=O | inactive |  |
| O=C(O)c1cccc(C[C@@H]2COc3ccc(OCc4nc5cc(F)ccc5s4)cc3[C@@H]2O)c1 |  | 85.9 µM (active) |
| CCCC(CCC)C(=O)O | inactive |  |
| COc1cc(C(C)C)c2c(c1)S(=O)(=O)N(COc1cc(=O)n3cccc(OCCN4CCCCC4)c3n1)C2=O |  | 20.8 µM (active) |
| CCCCN1C(=O)[C@@H]([C@H](O)C2CCCCC2)NC(=O)C12CCN(Cc1ccc(Oc3ccc(C(=O)O)cc3)cc1)CC2 |  | 2.41 µM (active) |

The molecules below were run on Cytochrome P450 3A4 (Homo sapiens) (UniProt P08684) (assay: LTEA_HepaRG_CYP3A4: Life Technologies and Expression Analysis (LTEA) Assay for CYP3A4 using HepaRG (AID 2283487)). Conditions: mRNA level, 48 h; actives raise or lower the signal.
In short: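 Differentiated HepaRG cells in serum-free induction medium exposed in duplicate for 48 h to 8 half-log concentrations up to 100 uM in 0.5% DMSO. CYP3A4 mRNA measured by qRT-PCR normalized to ACTB, GAPDH and POLR2A; bidirectional fit versus DMSO.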

Chain of Cytochrome P450 3A4 (Homo sapiens) (P08684 whole entry, looked up): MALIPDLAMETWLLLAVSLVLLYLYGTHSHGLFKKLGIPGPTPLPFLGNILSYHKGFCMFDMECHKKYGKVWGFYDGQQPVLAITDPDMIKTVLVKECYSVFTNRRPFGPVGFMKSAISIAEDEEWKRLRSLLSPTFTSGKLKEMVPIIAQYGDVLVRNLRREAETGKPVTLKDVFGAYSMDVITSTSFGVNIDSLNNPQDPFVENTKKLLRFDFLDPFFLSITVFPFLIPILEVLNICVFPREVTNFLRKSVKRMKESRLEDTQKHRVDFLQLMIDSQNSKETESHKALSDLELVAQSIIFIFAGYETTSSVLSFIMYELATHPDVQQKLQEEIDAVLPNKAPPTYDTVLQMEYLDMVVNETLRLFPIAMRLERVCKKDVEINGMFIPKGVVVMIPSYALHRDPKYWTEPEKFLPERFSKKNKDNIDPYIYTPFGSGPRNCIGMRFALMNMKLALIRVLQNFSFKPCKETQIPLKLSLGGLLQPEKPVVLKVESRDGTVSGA

| SMILES | outcome | AC50 |
| --- | --- | --- |
| C[C@]12C=CC(=O)C=C1CC[C@H]1[C@@H]3C[C@@H](O)[C@](O)(C(=O)CO)[C@@]3(C)C[C@H](O)[C@@]12F | inactive |  |
| O=C(O)c1ccc2c(c1)nc(C(=O)NC1CCN(C3CC3)CC1)n2Cc1cc(-c2ccc(Cl)s2)on1 | inactive |  |
| O=S1(=O)CCCO1 | inactive |  |
| Cn1c(=O)c2[nH]cnc2n(C)c1=O | inactive |  |
| CC(C)c1nnc2ccc(-c3ocnc3-c3cc(F)ccc3F)cn12 |  | 1.42 µM (active) |
| CCCCCOC(C)=O | inactive |  |
| NC(N)=O | inactive |  |
| OCC(CO)(CO)CO | inactive |  |
| CC[C@H](C)C(=O)O[C@H]1C[C@H](O)C=C2C=C[C@H](C)[C@H](CC[C@@H](O)C[C@@H](O)CC(=O)O)[C@H]21 | inactive |  |
| c1ccc2ncccc2c1 | inactive |  |
| O=C(NO)C1(NS(=O)(=O)c2ccc(Oc3ccc(F)cc3)cc2)CCOCC1 |  | 4.48 µM (active) |
| CCCc1ccccc1 | inactive |  |
| CC(C)CC(C)O (configuration not stated) | inactive |  |
| CCCCC(CC)C(=O)OCCOCCOCCOC(=O)C(CC)CCCC (configuration not stated) | inactive |  |
| CCCCCCCCCCCCCCCCOS(=O)(=O)O | inactive |  |
| C[C@@H](Oc1ccc(CNC(=O)c2cccnc2Oc2ccc3c(c2)OCO3)c(F)c1)C(=O)O | inactive |  |
| CCCCCCCC/C=C\CCCCCCCC(=O)OC[C@@H](O)[C@H]1OC[C@H](O)[C@H]1O | inactive |  |
| c1ccc2c(c1)-c1cccc3c1c-2cc1ccccc13 |  | 7.02 µM (active) |
| Cc1nccn1-c1ccc(Sc2cccc(C3(C(N)=O)CCOCC3)c2)cc1 |  | 13.4 µM (active) |
| OC[C@H]1O[C@@](CO)(O[C@H]2O[C@H](CO)[C@@H](O)[C@H](O)[C@H]2O)[C@@H](O)[C@@H]1O | inactive |  |
| Nc1ccn([C@@H]2O[C@H](CO)[C@@H](O)[C@@H]2O)c(=O)n1 | inactive |  |
| OCCOCCOCCO | inactive |  |
| CCCOc1ccc(S(=O)(=O)N2CCN(CC)CC2)cc1-c1nc2c(CC)n(Cc3ccccn3)nc2c(=O)[nH]1 |  | 2.11 µM (active) |
| Cc1nc(-c2ccccn2)ncc1C(=O)Nn1cc(C)c2cc(F)ccc21 |  | 1.57 µM (active) |
| NC(=O)N(O)[C@@H]1COc2cc(OCc3ccccc3)ccc21 | inactive |  |
| CNC(C)=O | inactive |  |
| O=C(O)c1cccc(C[C@@H]2COc3ccc(OCc4nc5cc(F)ccc5s4)cc3[C@@H]2O)c1 |  | 78.2 µM (active) |
| CCCC(CCC)C(=O)O | inactive |  |
| COc1cc(C(C)C)c2c(c1)S(=O)(=O)N(COc1cc(=O)n3cccc(OCCN4CCCCC4)c3n1)C2=O |  | 20.8 µM (active) |
| CCCCN1C(=O)[C@@H]([C@H](O)C2CCCCC2)NC(=O)C12CCN(Cc1ccc(Oc3ccc(C(=O)O)cc3)cc1)CC2 |  | 1.82 µM (active) |
